The record followed here is PubChem BioAssay (NCI).

The structures appear in SMILES notation. Compounds without any hit were thinned out: in the full panel of roughly 83,000, 20% have a hit.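 Assay: single dose, 48 h. Readout: percent growth (0 = no net growth; negative = cell death). Active: <10.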 Values without a mark were called inactive. The source made the active and inactive calls.

Some test systems named below: NCI-H23 lung; NCI-H226 lung; NCI-H322M lung; HOP-62 NSCLC; NCI-H460 lung; NCI-H522 lung; A549/ATCC NSCLC; 786-0 renal; COLO 205 colon; DU-145 prostate; K-562 leukemia; MDA-MB-231 breast; RXF 393 renal; SF-268 CNS; SF-295 CNS; SF-539 CNS; UACC-257 melanoma; M14 melanoma; HCT-15 colon; MALME-3M melanoma.
Assay in all cases: NCI-60 one-dose screen, 48 h (100 = growth as untreated, 0 = no growth, -100 = all killed)
Conditions in all cases: 10 µM

With `Nc1nccc(Nc2ccccc2)n1`, the growth in the assay on NCI-H23 lung was 101%; with NCI-H226 lung, 91.7%; in the assay with NCI-H322M lung, 115%; in the assay on HOP-62 NSCLC, 102%; in the assay on NCI-H460 lung it was 109%; in the assay on NCI-H522 lung, 135%. Moreover, the growth was 99.1% in the assay with A549/ATCC NSCLC; 96.4% in the assay on 786-0 renal; 114% with COLO 205 colon; 109% in the assay on DU-145 prostate; 102% in the assay on K-562 leukemia; 118% in the assay on MDA-MB-231 breast. The growth was 112% in the assay with RXF 393 renal; 109% with SF-268 CNS; 104% in the assay with SF-295 CNS; 93.5% in the assay with SF-539 CNS; 95.8% in the assay on UACC-257 melanoma; 108% in the assay on M14 melanoma. Also, the growth in the assay with HCT-15 colon was 110%.
Take `O=C1OCC2=C1C(c1cccc(Cl)c1)c1cc3c(cc1N2CCO)OCO3` (stereo not given): the growth in the assay on NCI-H23 lung is 31.7%; in the assay with NCI-H226 lung, 23.4%; in the assay with NCI-H322M lung, 42.8%; with HOP-62 NSCLC it was 31.4%; in the assay with NCI-H460 lung, 7.53% (active); in the assay on NCI-H522 lung, -19.7% (active). Moreover, the growth in the assay with A549/ATCC NSCLC is 27.6%; with 786-0 renal, 35.7%; in the assay on COLO 205 colon, -6.41% (active); in the assay on DU-145 prostate, 11%; in the assay with K-562 leukemia, 15.4%; in the assay on MDA-MB-231 breast, 31.7%. The growth was 6.21% (active) in the assay with RXF 393 renal; 46.5% with SF-268 CNS; -4.59% (active) in the assay on SF-295 CNS; -9.08% (active) in the assay on SF-539 CNS; 61% with UACC-257 melanoma; 11% in the assay with M14 melanoma. Besides, in the assay on HCT-15 colon, the growth is 18.5%.
As for `COc1cccc(C2C3=C(COC3=O)N(CCO)c3cc(OC)ccc32)c1` (stereo not given), the growth is 26.3% in the assay on NCI-H23 lung; 0.496% (active) in the assay with NCI-H226 lung; 44% with NCI-H322M lung; 30.3% in the assay with HOP-62 NSCLC; 0.788% (active) with NCI-H460 lung; -34.8% (active) in the assay on NCI-H522 lung. In addition, the growth in the assay with A549/ATCC NSCLC was 18%; with 786-0 renal, 27.9%; in the assay with COLO 205 colon, -16.4% (active); in the assay with DU-145 prostate, -4.6% (active); with K-562 leukemia, 17.1%; in the assay on MDA-MB-231 breast, 8.33% (active). Also, the growth is 15.9% in the assay with RXF 393 renal; 31.6% in the assay with SF-268 CNS; -20.3% (active) in the assay on SF-295 CNS; -6.71% (active) with SF-539 CNS; 6.29% (active) with M14 melanoma; 11.3% in the assay with HCT-15 colon.
For `N=c1c2c(-c3ccccc3)c(-c3ccccc3)n(Cc3ccccc3)c2ncn1CCCO`, the growth in the assay with NCI-H23 lung is 45.7%; with NCI-H226 lung, 46.1%; in the assay on NCI-H322M lung it was 34.4%; in the assay on HOP-62 NSCLC, 52.9%; in the assay on NCI-H460 lung it was 8.17% (active); in the assay with NCI-H522 lung, 27.8%. Also, the growth is 17.3% in the assay on A549/ATCC NSCLC; 48.3% in the assay on 786-0 renal; -5.84% (active) with COLO 205 colon; 34.5% in the assay on DU-145 prostate; -0.624% (active) in the assay on K-562 leukemia; 39% in the assay with MDA-MB-231 breast. The growth with RXF 393 renal was 12.7%; in the assay with SF-268 CNS, 41.4%; in the assay with SF-295 CNS it was 88.3%; with SF-539 CNS, 54.1%; in the assay with UACC-257 melanoma it was -24.9% (active); in the assay with M14 melanoma, 43.4%. Moreover, the growth in the assay on HCT-15 colon is 28.1%.
For `O=c1c2ccccc2nc(SCCN2CCCCC2)n1CCc1ccccc1`, the growth was 77.5% with NCI-H23 lung; 101% with NCI-H226 lung; 97.6% in the assay with NCI-H322M lung; 89% with HOP-62 NSCLC; 105% in the assay with NCI-H460 lung; 89.2% with NCI-H522 lung. Further, the growth is 87.9% in the assay on A549/ATCC NSCLC; 86.7% with 786-0 renal; 74.7% with COLO 205 colon; 101% in the assay with DU-145 prostate; 66.5% in the assay on MDA-MB-231 breast; 101% in the assay on SF-268 CNS. Moreover, the growth in the assay with SF-295 CNS is 87.5%; with SF-539 CNS, 90.2%; with UACC-257 melanoma, 95.9%; in the assay on HCT-15 colon, 80.7%.
`CCN(CC)CCOc1nc2ccccc2c2c1-c1ccc(OC)cc1C2=O`: the growth is -29% (active) in the assay on NCI-H23 lung; 14% in the assay on NCI-H226 lung; -29.3% (active) in the assay with NCI-H322M lung; -4.04% (active) in the assay on HOP-62 NSCLC; -34.4% (active) in the assay on NCI-H460 lung; -56.4% (active) in the assay with NCI-H522 lung. Further, the growth in the assay with A549/ATCC NSCLC is -28.5% (active); with 786-0 renal, 0.417% (active); in the assay with COLO 205 colon it was -57.1% (active); with DU-145 prostate it was -8.05% (active); with K-562 leukemia, -17.8% (active); with MDA-MB-231 breast, 10.7%. For the same molecule, the growth in the assay with RXF 393 renal was 3.35% (active); in the assay on SF-268 CNS it was -6.65% (active); in the assay on SF-295 CNS, -7.99% (active); with SF-539 CNS, 29.2%; in the assay with UACC-257 melanoma, -18.8% (active); in the assay on M14 melanoma, -53.3% (active). Further, the growth in the assay with HCT-15 colon was 2.9% (active).
For `COc1cc(-c2cc(C(=O)N3CCN(C(=O)c4ccccc4NCc4ccco4)CC3)nc3cc(-c4ccccc4)nn23)cc(OC)c1OC`, the growth is 56.7% with NCI-H23 lung; 57% in the assay on NCI-H226 lung; 13.5% with NCI-H322M lung; 45.2% in the assay with HOP-62 NSCLC; 7.61% (active) in the assay with NCI-H460 lung; -6.6% (active) in the assay on NCI-H522 lung. The growth in the assay on A549/ATCC NSCLC is 24.6%; in the assay with 786-0 renal, 31.6%; in the assay on COLO 205 colon, -16.7% (active); in the assay with DU-145 prostate, 2.04% (active); in the assay with K-562 leukemia it was 12.3%; with MDA-MB-231 breast, 42.9%. Also, the growth is 6.82% (active) in the assay on RXF 393 renal; 38.6% with SF-268 CNS; 49.7% in the assay on SF-295 CNS; 17.8% in the assay with SF-539 CNS; 33.6% with UACC-257 melanoma; 23.8% in the assay with M14 melanoma. Besides, the growth with HCT-15 colon is 29.1%.
As to `O=C1OCC2=C1C(c1cccc(Br)c1)c1cc3c(cc1N2CCO)CCC3` (stereo not given), the growth in the assay with NCI-H23 lung was 21.1%; in the assay on NCI-H226 lung, -15.7% (active); in the assay on NCI-H322M lung, 36.8%; in the assay with HOP-62 NSCLC, 28.4%; in the assay on NCI-H460 lung, -6.92% (active); in the assay with NCI-H522 lung, -31.4% (active). The growth in the assay on A549/ATCC NSCLC is 12.5%; in the assay with 786-0 renal, 19.1%; in the assay on COLO 205 colon, -29.1% (active); in the assay with DU-145 prostate it was -28.9% (active); in the assay with K-562 leukemia, 19.4%; with MDA-MB-231 breast, -13% (active). Moreover, the growth in the assay on RXF 393 renal is 29.5%; with SF-268 CNS, 14.4%; in the assay on SF-295 CNS, -9.25% (active); in the assay with SF-539 CNS it was -1.5% (active); with M14 melanoma, 12.8%; in the assay with HCT-15 colon, 8.3% (active).
In the case of `O=C(NN1C(=O)CSC1c1ccc(Cl)cc1)c1cccnc1` (stereo not given), the growth is 86.8% in the assay with NCI-H23 lung; 249% with NCI-H226 lung; 98.9% in the assay with NCI-H322M lung; 93.7% in the assay on HOP-62 NSCLC; 103% in the assay with NCI-H460 lung; 87.1% in the assay on NCI-H522 lung. Moreover, the growth in the assay on A549/ATCC NSCLC was 113%; in the assay on 786-0 renal it was 92%; with COLO 205 colon, 110%; in the assay on DU-145 prostate, 52.2%; with MALME-3M melanoma it was 88.8%; in the assay on MDA-MB-231 breast, 156%. Further, the growth was 97% in the assay on SF-268 CNS; 78.3% in the assay with SF-295 CNS; 105% in the assay with SF-539 CNS; 112% in the assay on UACC-257 melanoma; 84.1% in the assay with M14 melanoma; 119% in the assay on HCT-15 colon.
